“And” between values parts separate entries of the source, which are not always exact repeats. Identical values can stand only once. The source made the active and inactive calls. How the source made its calls: active means hit-call score of the fitted dose curve at least 0.9, where 1 is the maximum; inconclusive means response in the unintended direction; inactive means score below 0.9.

Sequence of Peroxisome proliferator-activated receptor gamma (Homo sapiens) (P37231 whole entry, looked up, the tested form may be a part): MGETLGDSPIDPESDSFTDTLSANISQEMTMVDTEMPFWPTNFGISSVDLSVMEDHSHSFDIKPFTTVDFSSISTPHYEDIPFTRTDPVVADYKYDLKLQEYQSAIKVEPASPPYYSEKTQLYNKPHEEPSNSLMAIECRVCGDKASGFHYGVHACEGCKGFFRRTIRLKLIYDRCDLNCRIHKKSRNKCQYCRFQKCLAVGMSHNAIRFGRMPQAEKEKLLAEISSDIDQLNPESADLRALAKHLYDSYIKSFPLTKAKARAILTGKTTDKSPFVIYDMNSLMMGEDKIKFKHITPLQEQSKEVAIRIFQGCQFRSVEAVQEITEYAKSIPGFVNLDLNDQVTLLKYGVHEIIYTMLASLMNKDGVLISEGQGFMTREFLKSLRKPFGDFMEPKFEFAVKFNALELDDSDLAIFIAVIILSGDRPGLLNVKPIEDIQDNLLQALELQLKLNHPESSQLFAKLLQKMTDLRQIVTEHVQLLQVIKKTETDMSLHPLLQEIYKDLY

The experiment has as its target Peroxisome proliferator-activated receptor gamma (Homo sapiens) (UniProt P37231). The experiment can be described thus: OT_PPARg_PPARgSRC1_1440: Odyssey Thera (OT) 24-hour Protein-Complementation Assay for Peroxisome Proliferator-activated Receptor Gamma/ SRC-1 Co-activator (AID 2283388).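 Further: nuclear to cytoplasmic ratio of reconstituted Venus YFP fluorescence in fixed imaged cells.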 How it is done:
OT_PPARg_PPARgSRC1_1440 is a cell-based assay that uses HEK293T, a human kidney cell line, with measurements taken at 24 hours after chemical dosing in a 384-well plate.OT_PPARg_PPARgSRC1_1440 is one of one assay component(s) measured or calculated from the OT_PPARg_PPARgSRC1_1440 assay. It is designed to make measurements of protein fragment complementation, a form of binding reporter, as detected with fluorescence intensity signals by Protein-fragment Complementation technology.Data from the assay component OT_PPARg_PPARgSRC1_1440 was analyzed into 1 assay endpoint. This assay endpoint, OT_PPARg_PPARgSRC1_1440, was analyzed in the positive analysis fitting direction relative to DMSO as the negative control and baseline of activity. Using a type of binding reporter, measures of receptor for gain-of-signal activity can be used to understand the binding at the pathway-level as they relate to the gene PPARG. Furthermore, this assay endpoint can be referred to as a primary readout, because the performed assay has only produced 1 assay endpoint. To generalize the intended target to other relatable targets, this assay endpoint is annotated to the nuclear receptor intended target family, where the subfamily is non-steroidal.
The OT PPARg/SRC-1 assay assessed receptor-chemical interactions using a rapidly maturing, intensely fluorescent mutant of YFP known as Venus, rationally dissected into two separate fragments. The fragments were obtained as follows: first, fragments coding for YFP1 and YFP2 (corresponding to amino acid residues 1-158 and 159-239 of the full length YFP, respectively) were generated by oligonucleotide synthesis (Blue Heron Biotechnology), and then PCR mutagenesis was used to generate the mutant fragments IFP1 and IFP2. Fusion constructs were transfected into HEK293T cells with a (Gly4Ser)2 linker between the PPARg/SRC-1 and YFP fragment genes to facilitate complementation when interacting proteins bring fragments into close proximity. The construct is transiently transfected in HEK293T cells 48 hours prior to treatment with test compounds. Cells are seeded into optical quality 384-well poly-D-lysine coated plates in MEM alpha medium (Invitrogen) supplemented with 10 percent FBS (Gemini Bio-Products) 1 percent penicillin and 1 percent streptomycin, and grown in 37C incubator equilibrated to 5 percent CO2. Cells are allowed to adhere for 24 hours prior to treatment with compounds of interest or controls for 24 hours. Cells are fixed in 4 percent formaldehyde and stained with Draq5 (BioStatus) to identify cells and subcellular compartment boundaries prior to signal detection. 8 Images per well were acquired on an Evotec Opera at 2 wavelengths (488 and 635nm), and the ratio of fluorescence in the nucleus relative to fluorescence in the cytoplasm (N/C Ratio) in the 488nm channel was calculated for a minimum of 350 cells per image.
For `CC(O)CCO` (stereo not given), the compound was classed as inactive. Regarding `CCC12COCN1COC2`, the outcome was inactive. Same read-out and setting: the entry for `[O-][Cl+]O` is “inactive”; for `Nc1ccc(N=Nc2ccccc2)cc1` it is “inactive”. In the case of `Clc1ccc(Cl)c(Cl)c1`, the compound was called inactive.

For `OCCOCCO`, the compound was called inactive. Take `C[C@]12C=CC3=C4CCC(=O)C=C4CC[C@H]3[C@@H]1CC[C@@H]2O`: the compound was classed as inactive.

As for `O=[N+]([O-])C(Br)(CO)CO`, the call was inactive.

`Clc1ccc(C(c2ccc(Cl)cc2)C(Cl)(Cl)Cl)cc1`: the compound was called inactive. For `CCCCCCCCn1sccc1=O`, the outcome was inactive. On the same count and under the same terms, the entry for `c1ccc2c(c1)-c1cccc3cccc-2c13` is “inactive”.

On to `COC(=O)c1ccccc1N`, for which the compound was classed as inactive. On the same count and under the same terms, the entry for `Nc1cc(Cl)cc(C(=O)O)c1Cl` is “inactive”; for `Nc1ccc(Cc2ccc(N)cc2)cc1` it is “inactive”. On the same count and under the same terms, the entry for `Cn1cc(-c2ccccc2)c(=O)c(-c2cccc(C(F)(F)F)c2)c1` is “inactive”; for `c1ccc(N=Nc2ccccc2)cc1` it is “inactive”. Still for that read-out and setting: to `Nc1ccc(Cl)cc1N` belongs “inactive”. On to `C[N+](C)(C)CC1CO1` (stereo not given), for which the compound was classed as inactive. Still for that read-out and setting: to `Nc1ccc([N+](=O)[O-])cc1` belongs “inactive”; to `CS(=O)(=O)NC(=O)c1cc(Oc2ccc(C(F)(F)F)cc2Cl)ccc1[N+](=O)[O-]`, “inactive”. Still for that read-out and setting: to `COc1cc(C=O)cc2c1[C@H](COC(N)=O)[C@]1(OC(C)=O)ON2C[C@H]2[C@@H]1N2C(C)=O` belongs “inactive”. As for `O=C(N[C@H](c1ccccc1)[C@@H]1CN2CCC1CC2)c1c(Cl)ccc(C(F)(F)F)c1Cl`, the outcome was inactive.

`ClC1=C(Cl)C2(Cl)C3C(Cl)C=CC3C1(Cl)C2(Cl)Cl` (stereo not given): the compound was classed as inactive.

As for `[Cl-].[Cl-].[Hg+2]`, the outcome was inactive.

Regarding `CC(C)(O)c1cnn2c(-c3ccc(F)c(-c4c(F)cccc4C#N)c3)cnc2n1`, the AC50 is 92.9 µM (active) and 79.4 µM (active). For `N#CC(Br)(Br)C(N)=O`, the call was inactive. In the case of `CNC(=O)Oc1cccc2c1OC(C)(C)C2`, the compound was called inactive. On the same count and under the same terms, the entry for `Cc1cc(N=Nc2ccccc2C)ccc1N` is “inactive”; for `ClC1=C(Cl)[C@]2(Cl)[C@H]3[C@H]([C@@H]4C=C[C@H]3C4)[C@@]1(Cl)C2(Cl)Cl` it is “inactive”; for `CCCCCCCCOC(=O)c1ccc(C(=O)OCCCCCCCC)c(C(=O)OCCCCCCCC)c1` it is “inactive”. Still for that read-out and setting: the entry for `Cc1cccc(N)c1N` is “inactive”; for `CN(C)[C@@H]1C(=O)C(C(N)=O)=C(O)[C@@]2(O)C(=O)C3=C(O)c4c(O)cccc4[C@@](C)(O)[C@H]3C[C@@H]12` it is “inactive”; for `CC(C)COC(=O)c1ccccc1C(=O)OCC(C)C` it is “inactive”.

With `N#CC(Br)Br`, the result was inactive. Same read-out and setting: the entry for `c1ccc(C2CO2)cc1` (stereo not given) is “inactive”; for `Cc1ccc(N=C=O)cc1N=C=O` it is “inactive”. Consider `OCCCl`, for which the call was inactive. The same measure, in the same setting: the entry for `COP(=S)(OC)SCN1C(=O)c2ccccc2C1=O` is “inactive”; for `CC(C)N(Cc1ccccc1)C(=O)C(C)(C)C` it is “inactive”; for `Brc1ccc(Oc2ccccc2)cc1` it is “inactive”.

What is called AC50 is the midpoint of the concentration-response curve, whichever way the signal moves.

Values taken from PubChem BioAssay (EPA / NIEHS).
